# Screening data deposited in PubChem BioAssay by National Center for Advancing Translational Sciences (NCATS).
# CHX counter = Cycloheximide Counterscreen for Small Molecule Inhibitors of Shiga Toxin; cell reporter, cycloheximide protein synthesis inhibition counterscreen; max response, %; actives 12% (n = 300,000); AID 2314, 2010; in the data active = max response mostly above about 13%, no sharp cut-off; inactive = mostly below about 14%; note: read at 38.3 µM for the half of the compounds with a filed dose; 0% is about no effect
# Shiga toxin inh = A qHTS for Small Molecule Inhibitors of Shiga Toxin | Vero cells, Shiga toxin protein synthesis inhibition reporter | inhibition, % at 38.7 µM | actives 9.2% (n = 290,000) | AID 2315, 2010; in the data active = inhibition mostly above about 28%, no sharp cut-off; inactive = mostly below about 43%; note: 0% is about no effect
# Marburg entry inh = qHTS for inhibitors of binding or entry into cells for Marburg Virus | Potency, µM (top dose mostly 37.8 µM), for the others: at the highest dose activity change, negative = inhibition, most hits filed as inhibitors | Marburg virus pseudotyped entry inhibition, cell reporter | actives 1.8% (n = 300,000); calls by dose curve; tested in HEK293 cells; note: potency is the fitted concentration of half-maximal effect; % is set by controls: 0 for no effect and ±100 for the full control effect
# HCV inhibitor = qHTS Assay for Inhibitors of Hepatitis C Virus (HCV); Huh7.5.1 HCVcc-Cre infection, luciferase reporter, 44 h; Potency, µM (titrated, usually from 41.8 µM), for inactives: top-dose activity change, negative = inhibition, usual class: inhibitors; actives 3.4% (n = 340,000); AID 651820, 2012; active = well fitted inhibition curve with a large enough effect; inconclusive = small, poorly fitted or top-dose-only effect, or another doubt; inactive = no such curve, though single readings can be large or run the other way; note: potency is the fitted concentration of half-maximal effect; % is set by controls: 0 for no effect and ±100 for the full control effect
#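 Cells seeded at 1,000/well and cultured 4 h, then compounds added followed by HCVcc-Cre virus (~0.5 moi). After 44 h further culture, luciferase substrate was added, plates held 15 min at room temperature, and luminescence read for 15 sec.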
# FMDV antiviral = High Throughput Screening for Foot and Mouth Disease Virus Antivirals; actives 1.2% (n = 410,000); FMDV antiviral cell-based qHTS; Potency, µM (series often up to 57.9 µM), without a hit: at the highest dose activity change, negative = inhibition, hits mostly inhibitors; calls by dose curve; tested in HEK293T cells; note: read-out not given here; potency is the fitted concentration of half-maximal effect; % is set by controls: 0 for no effect and ±100 for the full control effect; nearly all actives have a fitted effect of over 45% in size
# Lassa entry inh = qHTS for Inhibitors of binding or entry into cells for Lassa Virus. AID 540256, 2011. Lassa virus pseudotype entry inhibition, cell reporter. Potency, µM (highest dose often 37.9 µM), inactives show at the highest dose activity change, negative = inhibition, usual class: inhibitors. actives 1.2% (n = 300,000); calls by dose curve; tested in HEK293 cells; note: potency is the fitted concentration of half-maximal effect; % is set by controls: 0 for no effect and ±100 for the full control effect; nearly all actives have a fitted effect of over 50% in size
# An asterisk follows results filed as active; ? = inconclusive; · = no result given; + = active, no number; [ ] = remark or other dose. Sampled rows, rich in hits. Any-hit rate of the full collection: about 13%.
SMILES,CHX counter,Shiga toxin inh,Marburg entry inh,HCV inhibitor,FMDV antiviral,Lassa entry inh
CC(C)C(=O)Nc1ncc(Cc2cccc(Cl)c2)s1,11.5,-17.3,?,-8.7%,-20.3%,-35.4%
CCOc1ccc(CCNC(=O)COC(=O)/C=C/c2ccc(C)o2)cc1OCC,10.8,-1.4,16.0%[46.1 µM],-26.2%,-19.4%,6.6%[46.1 µM]
Cc1sc2ncnc(NCC(O)c3ccccc3)c2c1C (stereo unspecified),22.5*,81.9*,?,11.2µM*,-27.4%,?
O=C(C1=C[C@H](c2ccc(Br)cc2)C[C@H](OCCCCO)O1)N1CCOCC1,12.2*,31.1,·,-11.5%,-14.0%,·
CCOC(=O)C1CCN(C(=O)c2ccc(OCC)c(OCC)c2)CC1,-2.2,-16.4,1.6%[46.1 µM],10.2%,-1.7%,0.0%
Cc1ccc(NC(=O)c2ccc(CSc3nnc(-c4ccncc4)n3C)cc2)cc1,5.8,18.1,18.8%,13.9%,24.2%,4.0%
COc1cccc(C=NN2CCCCCC2)c1OC,·,·,?,-14.5%,37.0%,-2.2%[46.1 µM]
CCn1c(N)c(C(=O)Nc2ccccc2C(=O)OC)sc1=S,1.0,21.0,7.3%,10µM*,11.8%,-6.9%
COc1ccc(CNC(=O)c2csc3c2CCCC3)cc1,·,·,11.4%,-4.2%,20.2%,1.5%
O=C(Nc1ccc(Br)c(Cl)c1)c1ccc(C(=O)Nc2ccc(Br)c(Cl)c2)cc1,·,·,2.9%[46.1 µM],·,?,-2.5%[46.1 µM]
O=C(NNC(=S)NC(=O)c1ccccc1)c1cccc([N+](=O)[O-])c1,15.2,5.6,-15.7%,-21.7%,-8.7%,-13.1%
Cc1cccc(Cn2ccc(NC(=O)c3cccnc3)n2)c1,2.5,4.6,·,1.8%,9.7%,·
COc1ccc(NC(=O)c2csc3c2CCCC3)cc1,50.6*,72.4*,-20.5%,6.4%,39.1%,?
COc1ccc(CNC(=O)c2sc(=O)n(Cc3ccc(-c4ccccc4)cc3)c2C)cc1OC,·,·,·,·,15.8µM*,·
COC(=O)c1c(NC(=O)c2cccnc2)sc(C(=O)N(C)C)c1C,-1.7,-2.4,12.2%,8.4%,-2.9%,17.4%
Cc1c(C(=S)Nc2ccccc2)cnn1-c1ccccc1,35.2*,37.0,-8.6%,?,17.7%,1.5%
COC(=O)CN1C(=O)S/C(=C/c2ccc(N3CCCCC3)o2)C1=O,8.9,-2.7,11.5%,?,20.7%,?
CCOC(=O)/C(=C\c1ccc([N+](=O)[O-])o1)NC(=O)c1ccccc1,8.4,-4.6,1.7%,?,·,-12.2%
CCCCn1cnc2c([nH]c3cc(OC)ccc32)c1=O,1.7,20.8,-2.3%,?,54.1%,?
COc1cccc(/C=N/n2cnc3ccccc32)c1OC,30.6*,70.7,?,-15.6%,17.8%,-0.2%
CCc1ccc(NC(=O)CC2C(=O)N(c3ccc(C)cc3)C(=O)N2C2CCCC2)cc1 (stereo unspecified),·,·,-17.3%[46.1 µM],·,7.6%,-2.5%[46.1 µM]
COc1cc2oc(=O)cc(-c3cccc(-c4ccc(C(C)=O)cc4)c3)c2c(OC)c1OC,39.3*,+,·,·,·,·
Cc1ccc(-c2nnc(SCC(=O)N3CCCC3)o2)cc1C,36.2*,71.6*,?,-3.5%,2.9%,?
COc1ccc(NC(=O)n2nc(OC(=O)c3cccs3)cc2N)cc1,33.4*,50.6*,·,15.4%,54.1%,·
COc1ccccc1CNCC(O)Cn1c2ccccc2c2ccccc21 (stereo unspecified),-10.9,-26.9,8.2µM*,11.2µM*,?,16.4µM*
SMILES,CHX counter,Shiga toxin inh,Marburg entry inh,HCV inhibitor,FMDV antiviral,Lassa entry inh
Cc1ccc2c(c1)cc(CN(Cc1ccco1)C(=O)COc1ccccc1)c1nnnn12,26.5*,65.4*,?,-24.0%,?,?
COc1ccc(C(Nc2ccccn2)c2c(NC(=O)c3ccco3)sc(C)c2C)cc1OC (stereo unspecified),22.3*,25.6,-14.9%,-13.2%,10.2%,-35.6%
COc1ccc(-c2csc(N(CCCN(C)C)C(=O)c3ccccc3C)n2)cc1,-10.3,-10.9,?,?,1.1%,10µM*
CCOC(=O)N1CCC(NC(=S)Nc2ccc3nc(N4CCN(C)CC4)cc(C)c3c2)CC1,-2.3,-8.8,?,10µM*,8.7%,21.6%
CC1CCC/C(=C\Nc2ccc(O)cc2)C1=O (stereo unspecified),52.2*,80.5*,17.2%,0.1%,32.5%,-0.7%
O=C(Nc1nnc(SCc2cccc(F)c2)s1)c1ccco1,3.3,20.1,·,19.4%,13.6%,·
OC[C@@H](O)C(O)[C@H](O)[C@@H](O)CO (stereo partly specified),-2.8,-3.1,·,·,·,·
CC(C)Cc1nnc(NC(=O)CCC(=O)Nc2ccccc2)s1,-1.8,8.0,-18.1%[46.1 µM],7.5%,21.3%,-11.7%[46.1 µM]
CC(C)N=C1NN=C(c2cccs2)CS1,34.6*,54.3*,-10.8%[46.1 µM],11.0%,17.0%,-15.8%
